For 17 molecules, Percent Effect results are on record in ChEMBL document CHEMBL3988442, “University of Dundee, Small-Polar-MMV Screening Library” (2021).

Molecules are shown by their SMILES.

Experiment [1] concerns the target T1, Aspartate--tRNA(Asp/Asn) ligase (Mycobacterium tuberculosis (strain ATCC 25618 / H37Rv)) (UniProt P9WFW3). Also: in the data most compounds retested in dose-response had high values.
T1 sequence (whole entry): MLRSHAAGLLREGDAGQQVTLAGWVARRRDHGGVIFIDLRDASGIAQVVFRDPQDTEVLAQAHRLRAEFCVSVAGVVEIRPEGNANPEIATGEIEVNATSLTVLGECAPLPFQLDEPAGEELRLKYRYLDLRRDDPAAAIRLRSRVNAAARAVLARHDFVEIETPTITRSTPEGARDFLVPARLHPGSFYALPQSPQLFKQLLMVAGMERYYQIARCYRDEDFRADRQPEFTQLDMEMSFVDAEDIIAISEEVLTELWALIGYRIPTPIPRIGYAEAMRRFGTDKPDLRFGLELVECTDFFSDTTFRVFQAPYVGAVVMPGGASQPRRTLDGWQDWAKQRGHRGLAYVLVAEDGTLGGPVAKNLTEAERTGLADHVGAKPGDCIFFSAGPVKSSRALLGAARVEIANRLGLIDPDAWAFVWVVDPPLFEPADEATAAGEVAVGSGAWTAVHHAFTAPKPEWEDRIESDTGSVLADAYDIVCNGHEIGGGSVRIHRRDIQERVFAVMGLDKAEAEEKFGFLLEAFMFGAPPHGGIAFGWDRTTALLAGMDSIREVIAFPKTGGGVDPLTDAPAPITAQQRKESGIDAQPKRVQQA
Briefly: Assay for Asp RNA synthetase-1 from Mycobacterium tuberculosis. The experiment is classed as functional. The arrangement: scale not given: direction of the effect not stated beside the values. Particulars: 30 µM.

Experiment [2] concerns the target Shiga toxin 2 (Escherichia coli O157:H7) (UniProt P09385+P09386). Briefly: E. coli 0.157:H7 Shiga Toxin SOP - stx2 screening assay. Set-up: scale not given: direction of the effect not stated beside the values. Format: functional. As to conditions: 30 µM.

Consider `O=C(NCc1ccc(-n2cncn2)nc1)c1ccoc1`, for which the Percent Effect in experiment [1] was 3.8%; in experiment [2] it was -9.83%.
Consider `COc1cccc(CN2CCN(C(=O)CN3CCOCC3)CC2)n1`, for which the Percent Effect in experiment [1] is -3.48%; in experiment [2], -2.5%.
Take `Cc1occc1C(=O)N1CCOCC2(CCN(Cc3nccs3)C2)C1` (centres undefined): the Percent Effect is -0.802% in experiment [1] and -26.4% in experiment [2].
For `O=C1CC(N(C(=O)c2ccc3c(c2)CCC3)C2CC2)C(=O)N1` (centres undefined), in that order: 0.714% and 6.53%.
For `CCc1nc2n(n1)CC(Nc1cc(C)nc3ncnn13)CC2` (centres undefined), in that order: -4.28% and 2.96%.
The like results for `O=C(NCc1nnc2n1CCCCC2)N1CCc2sccc2C1` were, in that order, -4.29% and -45.2%.
As to `Cc1nc(N2CCN(C)CC2)ncc1C(=O)N1CC(C)(C)C(C)(O)C1` (centres undefined), the values for the Percent Effect in experiment [1] and in experiment [2] were 3.48% and -28.2%, respectively.
Regarding `O=C(NCCC(=O)N1CCCCCC1)c1c(O)cc(F)cc1F`, the Percent Effect is -0.98% in experiment [1] and -11.1% in experiment [2].
The like results for `CC(C)c1nc(C2CCCN2Cc2ccccc2C#N)no1` (centres undefined) were, in that order, -6.4% and -29.9%.
For `CC(C)CCC(=O)NC(C)c1nnc2n1CCCCC2` (centres undefined), in that order: 1.76% and -17.4%.
The like results for `Cn1cc(CNCC2Cn3nnc(-c4ccccc4)c3CO2)cn1` (centres undefined) were, in that order, 5.57% and -42.7%.
Turning to `Fc1cccc(Oc2ccc(CNCC3CNc4ccnn4C3)cn2)c1` (centres undefined), the Percent Effect in experiment [1] is -6.37%; in experiment [2], -101%.
For the molecule `Cc1nn(C)c(C)c1NC(=O)CN1CCc2c(nc(C3CC3)n2C)C1`, the results for the Percent Effect in experiment [1] and in experiment [2] were -0.703% and -17.4%, respectively.
The like results for `CS(=O)(=O)NCc1cn2c(n1)CN(C(=O)c1ccc[nH]1)CC2` were, in that order, 1.81% and -6.4%.
The like results for `Cc1ccc([C@@H]2CN(C(=O)c3cccnn3)C[C@H]2NC(=O)C2CC2)cc1` were, in that order, -3.85% and 29.5%.
Turning to `CC(O)CN1CCN(C(=O)c2ccc(Cn3cccc3)cc2)CC1` (centres undefined), the values for the Percent Effect in experiment [1] and in experiment [2] were 11% and 19.4%, respectively.
For `Cn1nccc1C(=O)N1CCOC(Cc2cccnc2)C1` (centres undefined), in that order: -0.485% and -23.7%.
